# Reference: ChEMBL document CHEMBL4513216, “Probing the Open Global Health Chemical Diversity Library for Multistage-Active Starting Points for Next-Generation Antimalarials” (ACS Infect Dis, 2020)
# About 8,600 (12%) of roughly 69,000 compounds showed an effect of 50% or more. This is one part of a sample in which strong results are shown more often than they occur.
# Test system: Plasmodium berghei
# Assay: Screen against P. berghei liver stage (PbLuc), transformed with Luciferase, at 10uM
# Assay type: functional, HepG2
# Conditions: tested at 10 uM
row,SMILES,INHIBITION
1,Cc1nccn1-c1cncc(C2CCCN2Cc2cccnc2)n1 (stereo not drawn),-22.6%
2,CN(Cc1nnn(CC2CC2)n1)C(=O)c1ccccc1,1.74%
3,Cc1n[nH]c(C)c1NC(=O)CN1CCCC1c1noc(C2CC2)n1 (stereo not drawn),26.5%
4,Cc1cc(C)c(CNC(=O)N2CCN(c3cnccn3)CC2)c(=O)[nH]1,51.2%
5,CN(CCn1ccc2ccccc21)C(=O)Cc1nnn[nH]1,62.8%
6,Cc1nn(C(C)(C)C)c(=O)n1CC(=O)NC(C)(C)C,-53.6%
7,CN1CCC(c2cccc(Cc3ccc(F)cc3)n2)CC1,35.8%
8,Cc1cnc(N2CC[C@@H]3O[C@@H](COCC(=O)N(C)C)CC[C@@H]32)nc1,18.2%
9,CNS(=O)(=O)Cc1cccc(CNc2ccc(Cl)cn2)c1,45.2%
10,CN1CCN(C)c2cc(NC(=O)c3cc[nH]n3)ccc2C1,43.1%
11,CCN(C)c1ncnc2c1CCN(C(=O)N(C)C)CC2,-64.7%
12,Cc1ccccc1-n1cc(-c2ccnc(N3CCCC(O)C3)n2)cn1 (stereo not drawn),3.06%
13,O=S(=O)(c1cccc(F)c1)N1CC[C@H]2[C@H]1CCN2c1ncccn1,-12.4%
14,Cc1nnc2n1CCN(C(=O)c1cn(-c3ccccc3)nn1)C2,-53.6%
15,CC(C)[C@H]1CN(Cc2ccccn2)C[C@@H]1NC(=O)CCS(C)(=O)=O,28.2%
16,CC1=N[C@@]2(CC[C@@H]3CN(C(=O)Nc4ccc(F)cc4)C[C@@H]32)C(=O)N1C,0.542%
17,O=C(c1cccnc1)N1CCC(c2nc(O)cc(-c3ccncc3)n2)C1 (stereo not drawn),1.5%
18,Cc1ccnn1CCC(=O)N1CCOC(CCc2ccccc2)C1 (stereo not drawn),44.3%
19,CCN(CC1CCCO1)C(=O)Nc1cccc(Cl)c1OC (stereo not drawn),26.4%
20,Cc1cccc2c(CCNC(=O)[C@H](N)c3ccccc3)c[nH]c12,61.1%
21,CCCSCC(=O)N1C[C@@H]2CC[C@H]1CN(c1ncccn1)C2,-4.37%
22,CC(C)(NC(=O)c1ccc(-c2ccccc2F)s1)C(N)=O,-29%
23,O=C(c1ccco1)N1CCCC2(CN(Cc3ccc(F)cc3)CCO2)C1 (stereo not drawn),-1.83%
24,Cc1noc([C@H]2COC[C@H]3CN(C(=O)Cc4ccsc4)C[C@H]32)n1,-32%
25,O=C(NCCNc1ncccn1)N1CCCC1c1ccncc1 (stereo not drawn),11.8%
26,CCOC(=O)N1C[C@@H]2CC[C@H]1CN(Cc1ccccc1)C2,12.8%
27,CCOC(=O)COC1CCN(C(C)=O)CC(=O)N(C)c2ccccc21 (stereo not drawn),22.2%

row,SMILES,INHIBITION
1,Cn1ncc2c1C(COCC1CC1)CN(c1ncc(F)cn1)C2 (stereo not drawn),7.67%
2,NC(=O)N1CCCCCC1C1CCN(c2nccc(C(F)(F)F)n2)CC1 (stereo not drawn),61.8%
3,Cc1cc(NCCS(C)(=O)=O)nc2ccccc12,8.05%
4,Cc1cnn(CC2CCN(c3cc(C(C)C)nc4ccnn34)CC2)c1,21.2%
5,Fc1ccc(CN2CCC3(CC2)CCN(c2ncccn2)CC3)cc1,56.7%
6,Cc1nn(CCN2CCSCC2)cc1CNCc1ccccn1,23.5%
7,COc1cccc2c3c(c(=O)[nH]c12)CC(C)(C)O3,-6.18%
8,CCc1nccn1C1CCCN(C(=O)Cc2cn3ccsc3n2)C1 (stereo not drawn),-23.9%
9,CCc1nnc(C2Cc3ccccc3CN2Cc2cc(C)no2)o1 (stereo not drawn),58.1%
10,O=S(=O)(NCc1ccccc1)N(Cc1ccccn1)CC1CCCO1 (stereo not drawn),-1.91%
11,Cc1cn2c(n1)CCC(NC(=O)c1ccc(CS(C)(=O)=O)o1)C2 (stereo not drawn),13.1%
12,CN1CCC(c2nc3ccc(-c4ccccc4)cn3n2)CC1,-15.7%
13,CCc1nc(C)cn1C(=O)Nc1ccc(F)cc1,78.2%
14,Cn1cc(C2=CCN(CCC(=O)NCc3ccc(Cl)cc3)CC2)cn1,33.7%
15,CN1CC[C@]2(CN(CC3CCOCC3)C[C@H]2c2ccccc2)C1=O,43.4%
16,CC(=O)Nc1nc(C(=O)NC(C)c2ccc(F)c(F)c2)cs1 (stereo not drawn),-31.8%
17,COc1ncccc1CN1CCc2[nH]cnc2C1CCSC (stereo not drawn),33.4%
18,CCN1C[C@H]2CCN(c3ncccn3)CC[C@H]2S1(=O)=O,-41.6%
19,O=C(O)COc1ccc(Cl)cc1CN1CCC2(CCOCC2)CC1,64.5%
20,N#Cc1cccnc1OC1CCN(S(=O)(=O)c2ccc(Br)cc2)CC1,50.4%
21,CN(C)C[C@H]1OC[C@@H]2CN(C(=O)NCc3cccnc3)CC[C@@H]21,5.63%
22,Cc1c(C(=O)N2CCC3(CCCNC3=O)C2)sc2nc[nH]c(=O)c12 (stereo not drawn),12.9%
23,CCC1c2ccccc2CCN1CCCS(C)(=O)=O (stereo not drawn),50.6%
24,Cc1c(C(C)NCC2CCCC2)cnn1-c1ccc(F)cc1F (stereo not drawn),62.9%
25,COc1ccc(S(=O)(=O)N2CCOC(Cn3ccnc3)C2)cc1 (stereo not drawn),8.12%
26,CCC(=O)N1CCC(c2nc(N3CCOCC3)ncc2S(C)(=O)=O)CC1,36%
